Values joined by “and” are separate entries in the source; they are usually repeats but may differ in a detail not shown here. Equal entries are not always repeated. Results filed as inconclusive are left out. Active and inactive are the calls of the source. The call rests on the fitted dose curve; in most records, active means well fitted curve in the direction sought with a large enough effect; inconclusive means small, poorly fitted or top-dose-only effect, or another doubt; inactive means no such curve, though single readings can be large or run the other way.
What follows are compounds tested against Lysosomal acid glucosylceramidase (Homo sapiens) (UniProt P04062) (assay: qHTS Assay for Inhibitors and Activators of N370S glucocerebrosidase as a Potential Chaperone Treatment of Gaucher Disease: Primary Screen Confirmation). Conditions: N370S glucocerebrosidase enzyme activity, fluorogenic substrate; series mostly up to 54 µM.
Excerpt: NIH Chemical Genomics Center [NCGC]
NIH Molecular Libraries Probe Production Centers Network [MLPCN]
Assay Submitter (PI): Wei Zheng
Glucocerebrosidase (GC) catalyzes the hydrolysis of beta-glucocerebroside to glucose and ceramide in lysosomes. Mutations in the glucocerebrosidase gene result in Gaucher disease, an autosomal recessive lysosomal storage disorder. Many of the mutations encountered in patients with Gaucher disease are missense alterations that may cause misfolding, decreased stability and/or mistrafficking of this lysosomal protein. […] These inhibitors include iminosugar analogs and three non-iminosugar inhibitors identified from a previous HTS of 62,000 compounds with the wild type recombinant enzyme. However, the enhancement of enzyme activity by the chaperone action of an enzyme inhibitor must be balanced against the direct inhibition of the enzyme. An enzyme activator could also function as a chaperone by binding to the enzyme and helping to correct its misfolding and mistrafficking. While activators for GC have not yet been identified, they may have better therapeutic potential than inhibitors. Therefore the discovery and development of chemical activators may provide a new strategy for the chaperone therapy.
We have optimized a new assay using N370S mutant GC derived from the spleen of a Gaucher patient. […] In addition, the MLPCN compound library has expanded, which increases the chance of finding new and better probes.
NCGC Assay Protocol Summary:
This is a fluorogenic enzyme assay with 4-methylumbelliferyl-beta-D-glucopyranoside as the substrate and N370S glucocerebrosidase from human spleen homogenate as the enzyme preparation. Upon the hydrolysis of this fluorogenic substrate, the resulting product, […] which can be detected by a standard fluorescence plate reader. Data were normalized to the controls for basal activity (without enzyme) and 100% activity (with enzyme). The AC50 values were determined from concentration-response data modeled with the standard Hill equation.
Assay buffer: 50 mM citric acid (titrated with potassium phosphate to pH 5.0), 100 mM potassium chloride, 10 mM sodium chloride, 1 mM magnesium chloride, 0.01% Tween-20.
1536-well assay protocol:
(1) Add 2 ul/well of spleen homogenate (27 ug final)
(2) Add 23 nL compounds in DMSO solution. The final titration was 0.5 nM to 58 uM.
(3) Add 2 ul of substrate (1 mM final)
(4) Incubate at 37C for 40 min.
(5) Add 2 ul stop solution (1M NaOH and 1M Glycine mixture, pH 10)
(6) Detect the assay plate in a ViewLux plate reader (PerkinElmer) with Ex=365 nm and Em=440nm.
Keywords: Glucocerebrosidase, beta-glucosidase, Gaucher Disease, pharmacological chaperone, chaperone therapy, high throughput screening, glucocerebrosidase inhibitor, MLSMR, MLSCN, NIH Roadmap, qHTS and NCGC
Potency means the concentration at half of the fitted maximal effect.

Lysosomal acid glucosylceramidase (Homo sapiens), sequence (P04062 whole entry N409S): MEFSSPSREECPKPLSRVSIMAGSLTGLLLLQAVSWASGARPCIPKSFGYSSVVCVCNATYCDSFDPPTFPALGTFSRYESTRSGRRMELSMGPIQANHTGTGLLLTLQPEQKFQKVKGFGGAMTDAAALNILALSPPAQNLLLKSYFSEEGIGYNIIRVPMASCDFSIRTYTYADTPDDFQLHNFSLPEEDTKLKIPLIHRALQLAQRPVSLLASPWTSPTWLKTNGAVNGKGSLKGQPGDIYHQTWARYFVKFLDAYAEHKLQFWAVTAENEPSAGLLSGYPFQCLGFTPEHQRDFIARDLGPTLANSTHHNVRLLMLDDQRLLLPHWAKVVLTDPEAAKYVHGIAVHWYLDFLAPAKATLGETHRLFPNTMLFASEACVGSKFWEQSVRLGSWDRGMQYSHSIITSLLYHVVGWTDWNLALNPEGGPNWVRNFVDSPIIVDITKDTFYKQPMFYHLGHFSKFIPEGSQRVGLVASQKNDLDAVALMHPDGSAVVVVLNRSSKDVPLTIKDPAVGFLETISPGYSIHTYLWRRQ

Row | SMILES | Potency
1 | Cc1cc2[nH]c(=O)c(=O)[nH]c2cc1S(=O)(=O)N1CCN(c2cccc(C(F)(F)F)c2)CC1 | 5.17 µM (active)
2 | S=C(NCCCc1cnc[nH]1)NCCCN(Cc1ccc(Cl)cc1)c1cc(-c2ccccc2)ccn1 | 5.66 µM (active)
3 | CCCCNC(=S)NCCCc1cnc[nH]1 | inactive
4 | Cc1cc(NC(=O)CCS(=O)(=O)c2ccc3c(c2)NC(=O)C(C)S3)ccc1Br (stereo not given) | 6.51 µM (active)
5 | Cc1cccc(S(=O)(=O)N2CCN(c3nc(-c4cccs4)nc4ccccc34)CC2)c1 | 2.01 µM (active)
6 | O=S(=O)(c1ccc(F)cc1)N1CCN(c2nc(-c3ccc(F)cc3)nc3cc(Cl)ccc23)CC1 | inactive
7 | Cc1ccc(S(=O)(=O)N2CCN(c3nc(-c4ccc(CN5CCOCC5)s4)nc4ccccc34)CC2)cc1 | 11.3 µM (active)
8 | Cc1ccc(S(=O)(=O)N2CCN(c3nc(-c4ncco4)nc4ccccc34)CC2)cc1 | 9.02 µM (active)
9 | CCC(=O)OCCNc1nc(-c2ccccc2)nc2ccccc12 | 16 µM (active)
10 | S=C(NCCCc1cnc[nH]1)NCCCN(Cc1ccc(Cl)cc1)c1ccc(Br)cn1 | 1.16 µM (active)
11 | NS(=O)(=O)c1ccc(S(=O)(=O)N2CCN(c3nc(-c4cccs4)nc4ccccc34)CC2)cc1 | 3.26 µM (active)
12 | Cc1ccc(S(=O)(=O)N2CCN(c3nc(-c4ccc(CN5CCNCC5)s4)nc4ccccc34)CC2)cc1 | 12.7 µM (active)
13 | O=[N+]([O-])c1cccc(S(=O)(=O)N2CCN(c3nc(-c4cccs4)nc4ccccc34)CC2)c1 | 2.53 µM (active)
14 | S=C(NCCCc1cnc[nH]1)NCCCN(Cc1ccc(Cl)cc1)c1ccc(Br)cc1 | 1.13 µM (active)
15 | O=S(=O)(c1ccc(F)cc1)N1CCN(c2nc(-c3cccs3)nc3ccccc23)CC1 | 1.27 µM (active) and 713 nM (active)
16 | O=S(=O)(c1ccccc1C(F)(F)F)N1CCN(c2nc(-c3ccccc3)nc3ccccc23)CC1 | 2.91 µM (active)
17 | CC(C)OCCCNc1nc(-c2ccccc2)nc2ccccc12 | 4.01 µM (active)
18 | O=S(=O)(c1ccc(C(F)(F)F)cc1)N1CCN(c2nc(-c3cccs3)nc3ccccc23)CC1 | 2.53 µM (active)
19 | O=[N+]([O-])c1ccccc1S(=O)(=O)N1CCN(c2nc(-c3cccs3)nc3ccccc23)CC1 | 0.73 µM (active)
20 | O=S(=O)(c1nccs1)N1CCN(c2nc(-c3cccs3)nc3ccccc23)CC1 | 7.3 µM (active)

Row | SMILES | Potency
21 | Cc1ccccc1S(=O)(=O)N1CCN(c2nc(-c3cccs3)nc3ccccc23)CC1 | 2.53 µM (active)
22 | CC(C)(C)C(=O)OCCNc1nc(-c2cccs2)nc2ccccc12 | 1.46 µM (active)
23 | CC(=O)NCCCN(Cc1ccc(Cl)c(Cl)c1)c1ccc(Br)cn1 | inactive
24 | O=[N+]([O-])c1ccccc1S(=O)(=O)N1CCN(c2nc(-c3ccccc3)nc3ccccc23)CC1 | 5.69 µM (active)
25 | Cc1csc(NC(=O)CN2C(=O)c3ccccc3S2(=O)=O)n1 | inactive
26 | O=S(=O)(c1ccc(F)cc1)N1CCN(c2nc(-c3cccs3)nc3cc(Cl)ccc23)CC1 | inactive
27 | O=S(=O)(c1ccc(Cl)cc1)N1CCN(c2nc(Nc3cc(Cl)ccc3O)nc3ccccc23)CC1 | 2.59 µM (active)
28 | O=S(=O)(c1ccc(Cl)cc1)N1CCN(c2nc(-c3ccccc3)nc3ccccc23)CC1 | 5.8 µM (active)
29 | O=S(=O)(c1cccc(C(F)(F)F)c1)N1CCN(c2nc(-c3cccs3)nc3cc(Cl)ccc23)CC1 | inactive
30 | CNCCN(C)c1nc(-c2cccs2)nc2ccccc12 | inactive
31 | Cc1ccc(S(=O)(=O)N2CCN(c3nc(-n4cnc5ccccc54)nc4ccccc34)CC2)cc1 | inactive
32 | S=C(NCCCc1cnc[nH]1)NCCCN(CCc1ccccc1)c1ccc(Br)cn1 | 2.25 µM (active)
33 | O=S(=O)(c1ccc(F)cc1F)N1CCN(c2nc(-c3cccs3)nc3ccccc23)CC1 | 1.27 µM (active)
34 | Cc1ccc(S(=O)(=O)N2CCN(c3nc(-c4ccc(C)s4)nc4ccccc34)CC2)cc1 | 3.26 µM (active)
35 | COc1ccc(Nc2nc(-c3cccs3)nc3ccccc23)cc1 | 2.25 µM (active)
36 | CCN1CCN(C(=O)CCN(CC(C)C)c2nc(-c3cccs3)nc3ccccc23)CC1 | 20.2 µM (active)
37 | O=S(=O)(c1cccnc1)N1CCN(c2nc(-c3cccs3)nc3ccccc23)CC1 | 3.18 µM (active)
38 | CCC1CN(S(=O)(=O)c2ccc3c(c2)NC(=O)CC(=O)N3)c2cc(Cl)ccc2O1 (stereo not given) | 2.91 µM (active)
39 | NCCCNc1ccc(Br)cn1 | inactive
40 | Cc1ccc(S(=O)(=O)N2CCN(c3nc(-c4cccs4)nc4cccnc34)CC2)cc1 | 2.53 µM (active)

— PubChem BioAssay AID2590 (National Center for Advancing Translational Sciences (NCATS), 2010)
